# Bioassay records as filed in PubChem BioAssay.
# LASV entry inh = blocks Lassa virus binding to or entry into cells | Lassa virus pseudotype entry inhibition, cell reporter | Potency, µM (top dose mostly 37.9 µM), without a hit: at the top dose activity change, negative = inhibition, usual class: inhibitors | hit rate 1.2% among 300,000 | AID 540256; calls by dose curve; tested in HEK293 cells; also: potency is read from the fitted curve at half-maximal effect; % is scaled to controls: 0 for no effect and ±100 for the full control effect; nearly all actives have a fitted effect of over 50% in size
# Shiga inhibitor = Shiga toxin inhibition; AID 2315; Vero cells, Shiga toxin protein synthesis inhibition reporter; inhibition, % at 38.7 µM; hit rate 9.2% among 290,000; in the data active = inhibition mostly above about 28%, no sharp cut-off; inactive = mostly below about 43%; also: 0% is about no effect
# CHX counter = affects cycloheximide protein synthesis inhibition readout, counter-screen; hit rate 12% among 300,000; AID 2314; cell reporter, cycloheximide protein synthesis inhibition counterscreen; max response, %; in the data active = max response mostly above about 13%, no sharp cut-off; inactive = mostly below about 14%; also: read at 38.3 µM for the half of the compounds with a filed dose; 0% is about no effect
# AMA1-RON2 inh = AMA1-RON2 (P. falciparum) interaction inhibition; AlphaScreen AMA1-biotinylated RON2 peptide binding; Potency, µM (doses to about 58.2 µM), without a hit: at the top dose activity change, negative = inhibition, hits mostly inhibitors; hit rate 0.2% among 360,000; AID 720542; active = well fitted inhibition curve with a large enough effect; inconclusive = small, poorly fitted or top-dose-only effect; inactive = no such curve, though single readings can be large or run the other way;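 also: potency is read from the fitted curve at half-maximal effect; 0% = vehicle wells and -100% = peptide control; nearly all actives have a fitted effect of over 45% in size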
#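 AMA1 (3D7) with his tag at 25 nM final met compounds first, then biotinylated RON2 peptide at 25 nM; detection used donor plus acceptor beads, 10 µg/mL apiece, read by AlphaScreen after 30 min at room temperature.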
# MARV entry inh = Marburg virus entry inhibition; Potency, µM (titrated, usually from 37.8 µM), inactives show top-dose activity change, negative = inhibition, actives largely listed as inhibitors; AID 540276; hit rate 1.8% among 300,000; Marburg virus pseudotyped entry inhibition, cell reporter; calls by dose curve; tested in HEK293 cells; also: potency is read from the fitted curve at half-maximal effect; % is scaled to controls: 0 for no effect and ±100 for the full control effect
# * = called active by the depositor; ? = inconclusive; nt = no result given; [ ] = another dose, or the depositor's remark. The entries come from a sample that favours hits as a whole.
SMILES,LASV entry inh,Shiga inhibitor,CHX counter,AMA1-RON2 inh,MARV entry inh
CCCNC(=O)C(=O)Nc1ccc(N(C)C)cc1,7%,68*,31*,-9%,?
COc1ccc(Cl)cc1NC(=O)C[n+]1cccc(C)c1,nt,-1,-3,-8%,nt
Cc1cc(C)c(S(=O)(=O)Nc2ccccc2C(=O)OCC(=O)NCc2ccccc2)c(C)c1,10µM*,-7,-4,-13%,?
O=C(Nc1cccs1)Nc1ccc(F)cc1F,?,37,20*,6%,12%[46.1 µM]
COc1ccc(CNc2oc(COc3ccccc3)nc2C#N)cc1,?,40*,20*,-26%,2%
CCOC(=O)CCC(=O)NCc1ccc2c(c1)cc(C)n2C,8%,-26,1,18%,?
O=C(O)[C@H]1O[C@@H](Oc2ccc3ccc(=O)oc3c2)[C@H](O)[C@@H](O)[C@@H]1O,nt,-1,-4,nt,nt
Clc1ccc(SCc2cn3cccnc3n2)cc1,2%,97*,27*,14%,29%
O=C(NN1C(=O)/C(=C/C=C/c2ccco2)SC1=S)c1ccncc1,-27%[46.1 µM],-12,3,5.6µM*,?
Oc1ccccc1N1CCN(c2ncccn2)CC1,?,-4,9,3%,6%
CC(NC(=O)Oc1cccc2ccccc12)c1ccccc1 (stereo not drawn),-13%[46.1 µM],nt,nt,2%,9%[46.1 µM]
CCc1n[nH]c(=S)n1/N=C/c1cc(OC)cc([N+](=O)[O-])c1O,1%,7,-1,?,-6%[46.1 µM]
C/C(=N\Nc1ccc([N+](=O)[O-])cc1)c1ccc2c(c1)OCO2,-1%[46.1 µM],81*,30*,-13%,?
COc1ccc2nc(-c3ccc(N)cc3)[nH]c2c1,?,10,13,9%,?
Cc1c(C(=O)Oc2ccc(-c3cnc4ccccc4n3)cc2)cccc1[N+](=O)[O-],?,95*,37*,-4%,1%[46.1 µM]
CC(=O)Nc1nc2cc(C(N)=O)ccc2s1,nt,nt,nt,-1%,nt
CCOc1ccc(-n2c(SCC(=O)Nc3cccc(Cl)c3)nc3c(oc4ccccc43)c2=O)cc1,?,nt,nt,nt,-22%[46.1 µM]
Cc1ccc(C)c(Nc2nc(N)c3ccccc3n2)c1,-8%[46.1 µM],73*,26*,-13%,?
CCOc1ccc(-c2n[nH]c(C)c2Oc2ccc(OC)cc2)c(O)c1,?,5,14,83%,0%
O=C(Nc1ccc(N2CCN(C(=O)c3ccco3)CC2)cc1)c1ccc(Br)cc1,nt,-2,-1,-8%,nt
Brc1ccc(-c2ncc3ccccn23)cc1,nt,88*,60*,9%,nt
Cc1csc(NC(=O)C2CCN(S(=O)(=O)c3cccs3)CC2)n1,-15%[46.1 µM],-8,8,-13%,?
Cc1c(Cl)cccc1NC(=O)CCS(=O)(=O)c1ccc2c(c1)CC(=O)N2C,12%[46.1 µM],nt,nt,nt,nt
CC(C)(C)NCC(O)COc1ccccc1C(=O)CCc1ccccc1 (stereo not drawn),-1%,-15,-4,0%,10µM*
CN(C)/C=N/c1ncc(C(=O)c2ccc(Cl)cc2)s1,12%,58*,43*,4%,1%
SMILES,LASV entry inh,Shiga inhibitor,CHX counter,AMA1-RON2 inh,MARV entry inh
Cc1nc(Nc2nc(CSc3nc4ccccc4[nH]3)cc(=O)[nH]2)nc2ccccc12,?,-16,-5,-3%,13µM*
O=C(Cc1cccs1)NCc1cc(Cl)cc(Cl)c1,?,52*,44*,2%,?
CCc1nn2c(=O)c(S(=O)(=O)Nc3ccc(OC)c(Cl)c3)c(C)nc2s1,17%[46.1 µM],nt,nt,nt,?
Cc1ccc2c(c1)c1nc3ccccc3nc1n2C,nt,22,19*,18%,nt
CCOC(=O)N1CCC(NC(=O)c2ccc3c(c2)N(Cc2ccc(Cl)cc2)C(=O)c2ccccc2S3(=O)=O)CC1,-26%[46.1 µM],nt,nt,nt,?
COc1ccc(-c2[nH]ncc2-c2ccc3c(c2)OCCO3)c(O)c1,?,-19,-2,17%,-14%[46.1 µM]
O=C(COC(=O)c1cccs1)Nc1ccc(F)c(F)c1,nt,nt,nt,-19%,nt
CCCc1ccc(-c2cc(N)n[nH]2)cc1,3%,27,30*,27%,-14%
COC(=O)c1ccc(NC(=O)C(=O)NCC2CCCO2)cc1 (stereo not drawn),0%,13,0,3%,4%
COC1=C[C@H](C(=O)NCCOC(C)=O)[C@@]2(C)Cc3ccccc3[C@@H]2CC1=O,nt,nt,nt,nt,-10%[14.2 µM]
CCOc1ccc(CCNC(=O)c2cn(CC)c3ccc(S(=O)(=O)N4CCc5ccccc5C4)cc3c2=O)cc1OCC,-11%[46.1 µM],nt,nt,nt,15%[46.1 µM]
c1csc(-c2ccc3ccccc3n2)c1,?,90,33*,9%,?
Cc1ccc(-n2nnc(-c3cnc4ccccc4c3)n2)cc1,nt,69,57*,0%,nt
Cc1sc2ncnc(NCC(O)c3ccc([N+](=O)[O-])cc3)c2c1C (stereo not drawn),?,-8,-2,0%,?
C[C@@H](CO)[C@H](/C=C/c1ccccc1)CCO[Si](c1ccccc1)(c1ccccc1)C(C)(C)C,nt,-3,13,nt,nt
CC(=O)c1ccc(NC(=O)COc2ccc3c(c2)OCO3)cc1,9%,4,19*,-14%,16%[46.1 µM]
O=C(CN1C2CCCC1CC(NC(=O)c1ccccc1)C2)Nc1nccs1 (stereo not drawn),-24%,-8,-2,4%,14%
CCCOc1ccc(Cn2c(=O)oc3ccc(C)cc32)cc1,nt,10,9,22%,nt
Cc1cc(C(=O)N/N=C/c2cc(Br)c(Br)o2)n[nH]1,11%[46.1 µM],80*,23*,37%,?
O=C(NC1CCCCC1)C(c1cccs1)N(C(=O)c1ccccn1)c1ccccc1 (stereo not drawn),4%,-7,-1,-3%,-14%
CCCCn1c(N)c(N(CC)C(=O)C2=COCCO2)c(=O)[nH]c1=O,0%[46.1 µM],nt,nt,-3%,30%
Cc1ccccc1Nc1c(-c2ccc(N3CCOCC3)cc2)nc2ncccn12,8%[46.1 µM],17,16,-4%,?
O=C(Nc1nc(=O)c2ccccc2s1)c1ccccc1,-25%,95*,46*,-12%,?
Cc1ccc(NC(=O)c2oc3ccccc3c2NC(=O)c2ccc3c(c2)OCO3)cc1,13%,33*,12*,-4%,-3%
O=C(O)c1ccc(N/N=C/C2=Cc3ccccc3OC2)cc1,nt,73*,41*,-16%,nt
SMILES,LASV entry inh,Shiga inhibitor,CHX counter,AMA1-RON2 inh,MARV entry inh
Cc1nn(-c2ccccc2)c(N)c1N=Nc1ccc(Cl)cc1,?,102*,29*,?,?
O=C(NC(=S)Nc1nc(-c2ccc([N+](=O)[O-])cc2)cs1)c1ccco1,12%,51*,18*,28%,-17%
Cc1ccccc1/C=C/c1nc2ccccc2c(=O)[nH]1,?,84*,45*,-13%,?
Cc1ccc(CNC(=O)COc2ccc(S(=O)(=O)N3CCCC3)cc2)cc1,-6%[46.1 µM],-15,-3,2%,8%[46.1 µM]
COc1cc(OC)cc(C(=O)NC(=S)Nc2ccc3[nH]c(=O)[nH]c3c2)c1,-6%,19,-7,-2%,2%[46.1 µM]
CCOc1cc(/C=N/NC(=O)c2ccc(CN3CCOCC3)cc2)ccc1OC,2%,-10,2,-3%,?
Fc1cnc(N2CCOCC2)nc1N1CCOCC1,0%,-3,-1,8%,?
